{"source": "PubChem BioAssay AID624331", "about": "(National Center for Advancing Translational Sciences (NCATS), 2012)", "note": "Inconclusive results are not listed. Active and inactive are the calls of the source. Calls come from the whole dose curve; as a rule, active = well fitted activation curve with a large enough effect; inconclusive = small, poorly fitted or top-dose-only effect; inactive = no such curve, though single readings can be large or run the other way. Potency is the fitted concentration of half-maximal effect."}
{"assay": "qHTS assay for re-activators of p53 using a Luc reporter: Hit Validation with no p53 Expressed; for activity change, positive = activation: 0% is about no effect", "conditions": "p53-null cells, luciferase reporter counter-screen; series mostly up to 46.1 µM; activity change, positive = activation: at the top concentration", "outline": "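Counter-screen of primary hits in a cell line not transfected with p53, in Opti-MEM with 10% FBS; compounds at several concentrations (10 mM stock, 1:5; top 46.1 µM in well), 24 h at 37 deg C, 5% CO2. Luminescence read after 10 min with Amplite reagent.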"}
{"smiles": "O=C(NCc1ccco1)c1noc2c1CCCC2", "activity change, positive = activation": "3.62% (inactive)"}
{"smiles": "CCn1c(=N)n(CCOc2ccc(OC)cc2)c2ccccc21", "activity change, positive = activation": "9.06% (inactive)"}
{"smiles": "Cc1cc(C)n2cc(CSc3nc4ccccc4s3)nc2n1", "activity change, positive = activation": "-26.5% (inactive)"}
{"smiles": "Cc1ccc(C(=O)CC(=O)COc2ccc(Cl)cc2)cc1", "activity change, positive = activation": "90% (inactive)"}
{"smiles": "CCSc1nnc(SCC(=O)NC2CCCCC2)s1", "activity change, positive = activation": "-56% (inactive)"}
{"smiles": "COc1ccccc1/C=C/C(=O)Nc1ccc2c(c1)CCC2", "Potency": "2.91 µM (active)"}
{"smiles": "Cc1cc(C(=O)COC(=O)c2cccc(O)c2)c(C)n1C1CC1", "activity change, positive = activation": "-26.1% (inactive)"}
{"smiles": "CCS(=O)(=O)NCCc1csc(-c2ccccc2)n1", "activity change, positive = activation": "-21.3% (inactive)"}
{"smiles": "CC(C)N1CCc2c(sc(NC(=S)NC(=O)c3ccccc3)c2C#N)C1", "activity change, positive = activation": "3.16% (inactive)"}
{"smiles": "COc1ccccc1-c1nc(-c2ccc(Br)o2)no1", "Potency": "0.82 µM (active)"}
{"smiles": "COc1cc(C(=O)NCCc2cn3ccc(C)cc3n2)cc(OC)c1OC", "activity change, positive = activation": "-28.5% (inactive)"}
{"smiles": "Cc1ccc2nc(-c3ccc(NC(=O)CN4C(=O)c5ccccc5C4=O)cc3)sc2c1", "activity change, positive = activation": "44.7% (inactive)"}
{"smiles": "Cc1occc1C(=O)NNC(=S)Nc1ccccc1C(F)(F)F", "activity change, positive = activation": "1.85% (inactive)"}
{"smiles": "Cc1cc(C(=O)Nc2ccc(Br)cn2)sc1C", "activity change, positive = activation": "-16.7% (inactive)"}
{"smiles": "Cc1cccc(C)c1Nc1c(-c2ccccn2)nc2ccccn12", "activity change, positive = activation": "-50% (inactive)"}
{"smiles": "COc1ccccc1NC(CC(=O)c1ccccc1)C(=O)OCC(=O)c1ccc(C)cc1", "note": "(stereo not given)", "activity change, positive = activation": "99.4% (inactive)"}
{"smiles": "NC(=NCc1ccccc1)c1cccc([N+](=O)[O-])c1", "activity change, positive = activation": "-33.5% (inactive)"}
{"smiles": "CN1CCN(C(=O)c2cc3ccccc3cc2O)CC1", "activity change, positive = activation": "-18% (inactive)"}
{"smiles": "Nc1nonc1-n1nnc(C(=O)N/N=C/c2ccc(OCc3cccc(Cl)c3)cc2)c1CN1CCCCC1", "activity change, positive = activation": "56.6% (inactive)"}
{"smiles": "COc1ccc(N2CCN(C3CCCN(Cc4cccc(OC)c4)C3)CC2)cc1", "note": "(stereo not given)", "activity change, positive = activation": "19.7% (inactive)"}
{"smiles": "COc1cc(/C=C/C(=O)N2C(=O)c3cccc(N)c3C2=O)cc(OC)c1OC", "activity change, positive = activation": "-11.8% (inactive)"}
{"smiles": "O=C(Nc1cccnc1)c1ccc([N+](=O)[O-])s1", "activity change, positive = activation": "-52.7% (inactive)"}
{"smiles": "CC1CCC(NC(=O)C2CCN(C(=O)Nc3ccccc3)CC2)CC1", "note": "(stereo not given)", "activity change, positive = activation": "9.02% (inactive)"}
{"smiles": "Cc1ccnc(NC(=O)/C=C/c2cccs2)c1", "activity change, positive = activation": "-14.7% (inactive)"}
{"smiles": "Cc1cccc(-n2c(C)cc(C(=O)NC3CCCCC3)c2C)c1", "activity change, positive = activation": "47.2% (inactive)"}
{"smiles": "CCn1c(=O)c2ccccc2n(Cc2ccccc2C)c1=O", "activity change, positive = activation": "55.8% (inactive)"}
{"smiles": "Cc1c(/C(O)=C2/C(=O)C(=O)N(Cc3cccnc3)C2c2cccs2)cnn1-c1ccccc1", "note": "(stereo not given)", "activity change, positive = activation": "-12.3% (inactive)"}
{"smiles": "CC(/C=N/Nc1nc2ccccc2[nH]1)=C\\c1ccccc1", "Potency": "0.116 µM (active)"}
{"smiles": "Cc1ccc(NC(=O)COc2ccc3c(c2)OCO3)c(Cl)c1", "activity change, positive = activation": "14.4% (inactive)"}
{"smiles": "COc1cc(NC(=O)CN2CCCCC2)c(C)cc1[N+](=O)[O-]", "activity change, positive = activation": "26.6% (inactive)"}
{"smiles": "COc1ccnc(CSC(N)=Nc2ccccc2OC)c1", "activity change, positive = activation": "-41.7% (inactive)"}
{"smiles": "O=C(N/N=C(\\c1ccccc1)c1ccccn1)c1ccccc1Cl", "activity change, positive = activation": "-64.3% (inactive)"}
{"smiles": "Cc1cc(C(=O)COC(=O)c2ccc(O)cc2)c(C)n1CC(F)(F)F", "Potency": "20.6 µM (active)"}
{"smiles": "CCOC(=O)c1c(C)[nH]c(C(=O)CSc2ccccc2)c1C", "activity change, positive = activation": "14.4% (inactive)"}
{"smiles": "Cc1ccc(C)c(/C=C/C(=O)c2ccccc(=O)c2O)c1", "activity change, positive = activation": "7.8% (inactive)"}
{"smiles": "S=C(Nc1ccccc1)Nc1nc2ccccc2n1CCOc1ccc(Br)cc1", "activity change, positive = activation": "-17.4% (inactive)"}
{"smiles": "Nc1nonc1-n1nnc(C(=O)N/N=C/c2ccc(Br)cc2)c1CSC1=NCCS1", "activity change, positive = activation": "-5.67% (inactive)"}
{"smiles": "O=C(Nc1ccc(COc2ccccc2)cc1)c1cccc([N+](=O)[O-])c1", "activity change, positive = activation": "5.64% (inactive)"}
{"smiles": "O=C(NC(=S)Nc1cccc(O)c1)C1CCCCC1", "activity change, positive = activation": "20.3% (inactive)"}
{"smiles": "O=C(Nc1nc2c(s1)CCCC2)C1COc2ccccc2O1", "note": "(stereo not given)", "activity change, positive = activation": "-13.6% (inactive)"}
